Measured values as given in PubChem BioAssay AID1611 (NINDS Approved Drug Screening Program, 2009).

assay: HSE-luciferase reporter activators – cell-based (AID 1611); settings: human cells, HSE-luciferase heat shock reporter; stronger effect = higher value

Row | SMILES | fold change
1 | C[N+]1(C)C2CC[C@H]1CC(OC(=O)C(O)c1ccccc1)C2 (stereo partly specified) | 1.16
2 | CCC(=O)c1ccc2c(c1)N(CC(C)N(C)C)c1ccccc1S2 (stereo unspecified) | 0.88
3 | O=C(O)CCCCC1SCC2NC(=O)NC21 (stereo unspecified) | 2.49
4 | Oc1cccc(O)c1 | 1.06
5 | CN(C)c1ccc(C(=C2C=CC(=[N+](C)C)C=C2)c2ccc(N(C)C)cc2)cc1 | 1.22
6 | C[C@](N)(Cc1ccc(O)c(O)c1)C(=O)O | 0.74
7 | Cc1ncc([N+](=O)[O-])n1CCO | 1.2
8 | CCOC(=O)C(Cc1ccc(O)cc1)NC(C)=O (stereo unspecified) | 0.71
9 | CC(C)CC1NC(=O)CNC1=O (stereo unspecified) | 0.55
10 | C[C@H](CS)C(=O)N1CCC[C@H]1C(=O)O | 0.72
11 | O=C(C1CCCCC1)N1CC(=O)N2CCc3ccccc3C2C1 (stereo unspecified) | 1.17
12 | COc1ccc2cc3[n+](cc2c1OC)CCc1cc2c(cc1-3)OCO2 | 1.07
13 | CC1CCc2cc(F)cc3c(=O)c(C(=O)O)cn1c23 (stereo unspecified) | 1.07
14 | Cc1ccccc1OCC(O)CO (stereo unspecified) | 0.73
15 | COC(=O)[C@H]1[C@H]2C[C@@H]3c4[nH]c5cc(OC)ccc5c4CCN3C[C@H]2C[C@@H](OC(=O)c2cc(OC)c(OC)c(OC)c2)[C@@H]1OC | 0.6
16 | CCCCOc1ccc(CC(=O)NO)cc1 | 0.79
17 | CC(=O)[C@H]1CCC2C3CC=C4C[C@@H](O)CC[C@]4(C)C3CC[C@@]21C (stereo partly specified) | 0.92
18 | CC(C)NNC(=O)c1ccncc1 | 1.02
19 | CN1CCN(CC(=O)N2c3ccccc3C(=O)Nc3cccnc32)CC1 | 1.06
20 | CN1CCc2cccc3c2C1Cc1ccc(O)c(O)c1-3 (stereo unspecified) | 0.71
21 | O=c1c(O)cc2c(O)oc3c(=O)c(O)cc4c3c2c1CC=4O | 1.46
